{"source": "the supplement of paper PMC12808144"}
{"system": "Mel-DCC-11-R", "experiment": "cell viability relative to DMSO control (fraction of DMSO control); higher = less cytotoxic, active = 0.8 or less", "details": "1 µM; 120 h; vemurafenib co-treatment 0 µM", "outline": "(§1)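 The screen used 384-well plates acoustically pre-spotted with 315 approved anti-cancer drugs from TargetMol, each at 1 µM in duplicate. Into each well went 40 µl of cells, 2500 NHEM-hTERT immortalized melanocytes or 1500 of patient-derived Mel-DCC-11 or its resistant subline Mel-DCC-11-R, and plates were kept 120 h, with the subline also tested alongside 8 µM of its selecting drug. Readout was by ATPlite 1step luminescence. Viability values were normalised to vehicle-treated controls and averaged between duplicates.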"}
{"smiles": "COc1cc([C@@H]2c3cc4c(cc3[C@@H](O[C@@H]3O[C@@H]5CO[C@@H](c6cccs6)O[C@H]5[C@H](O)[C@H]3O)[C@H]3COC(=O)[C@H]23)OCO4)cc(OC)c1O", "note": "[Teniposide]", "cell viability": "1.39 (inactive)"}
{"smiles": "C/C=C1/NC(=O)[C@H]2CSSCC/C=C/[C@H](CC(=O)N[C@H](C(C)C)C(=O)N2)OC(=O)[C@H](C(C)C)NC1=O", "note": "[Romidepsin]", "cell viability": "0.0525 (active)"}
{"smiles": "Nc1nc(Cl)nc2c1ncn2[C@H]1C[C@H](O)[C@@H](CO)O1", "note": "[Cladribine]", "cell viability": "0.977 (inactive)"}
{"smiles": "O=C(NC(Cc1cc(=O)[nH]c2ccccc12)C(=O)O)c1ccc(Cl)cc1", "note": "(stereo unspecified) [Rebamipide]", "cell viability": "0.995 (inactive)"}
{"smiles": "COc1cc(N2CCC(N3CCN(C)CC3)CC2)ccc1Nc1ncc(Cl)c(Nc2ccccc2P(C)(C)=O)n1", "note": "[Brigatinib]", "cell viability": "1.08 (inactive)"}
{"smiles": "COc1ccc2cc1Oc1ccc(cc1)C[C@H]1c3cc(c(OC)cc3CCN1C)Oc1c(OC)c(OC)cc3c1[C@H](C2)N(C)CC3", "note": "[Tetrandrine]", "cell viability": "0.886 (inactive)"}
{"smiles": "O=C(O)C1CSCN1", "note": "(stereo unspecified) [Thioproline]", "cell viability": "0.893 (inactive)"}
{"smiles": "Nc1[nH]c(=O)ncc1F", "note": "[Fluorocytosine]", "cell viability": "0.936 (inactive)"}
{"smiles": "Nc1nc(F)nc2c1ncn2[C@@H]1O[C@H](CO)[C@@H](O)[C@@H]1O", "note": "[Fludarabine]", "cell viability": "1.2 (inactive)"}
{"smiles": "CCCc1cc(C)[nH]c(=O)c1CNC(=O)c1cc(-c2ccnc(N3CCN(C)CC3)c2)cc2c1cnn2C(C)C", "cell viability": "0.999 (inactive)"}
{"system": "Mel-DCC-11-R", "experiment": "cell viability relative to DMSO control (fraction of DMSO control); higher = less cytotoxic, active = 0.8 or less", "details": "1 µM; 120 h; vemurafenib co-treatment 8 µM", "outline": "as §1"}
{"smiles": "C#Cc1cccc(Nc2ncnc3cc(OCCOC)c(OCCOC)cc23)c1", "note": "[Erlotinib]", "cell viability": "0.732 (active)"}
{"smiles": "N.N.O=C([O-])C[O-].[Pt+2]", "note": "[Nedaplatin]", "cell viability": "1.18 (inactive)"}
{"smiles": "S=c1nc[nH]c2nc[nH]c12", "note": "[Mercaptopurine]", "cell viability": "0.993 (inactive)"}
{"smiles": "C=CC(=O)Nc1cccc(Nc2nc(Nc3ccc(N4CCN(C(C)=O)CC4)cc3OC)ncc2C(F)(F)F)c1", "note": "[Rociletinib]", "cell viability": "0.836 (inactive)"}
{"smiles": "CC(/C=C/C=C(\\C)C(=O)O[C@@H]1O[C@H](CO[C@@H]2O[C@H](CO)[C@@H](O)[C@H](O)[C@H]2O)[C@@H](O)[C@H](O)[C@H]1O)=C\\C=C\\C=C(C)\\C=C\\C=C(/C)C(=O)O[C@@H]1O[C@H](CO[C@@H]2O[C@H](CO)[C@@H](O)[C@H](O)[C@H]2O)[C@@H](O)[C@H](O)[C@H]1O", "note": "[Crocin]", "cell viability": "1.03 (inactive)"}
{"smiles": "Nc1nc(=O)c2c([nH]1)NCC(CNc1ccc(C(=O)N[C@@H](CCC(=O)[O-])C(=O)[O-])cc1)N2C=O.[Ca+2]", "note": "(stereo partly specified) [Calcium folinate]", "cell viability": "1.31 (inactive)"}
{"smiles": "O=c1ccn([C@@H]2O[C@H](CO)[C@@H](O)[C@H]2O)c(=O)[nH]1", "note": "[Uridine]", "cell viability": "1.09 (inactive)"}
{"smiles": "CC[C@]1(O)C[C@H]2CN(CCc3c([nH]c4ccccc34)[C@@](C(=O)OC)(c3cc4c(cc3OC)N(C=O)[C@H]3[C@@](O)(C(=O)OC)[C@H](OC(C)=O)[C@]5(CC)C=CCN6CC[C@]43[C@@H]65)C2)C1.O=S(=O)(O)O", "note": "[Vincristine sulfate]", "cell viability": "0.242 (active)"}
{"smiles": "NC(=O)NO", "note": "[Hydroxyurea]", "cell viability": "0.655 (active)"}
{"smiles": "CC1(C)O[C@H]2CC(=O)OC[C@]23[C@H]2CC[C@@]4(C)[C@H](c5ccoc5)OC(=O)[C@H]5O[C@]54[C@]2(C)C(=O)C[C@@H]13", "note": "[Limonin]", "cell viability": "1.11 (inactive)"}
{"smiles": "Nc1ccn([C@@H]2O[C@H](CO)[C@@H](O)[C@@H]2O)c(=O)n1", "note": "[Cytarabine]", "cell viability": "0.936 (inactive)"}
{"smiles": "CO[C@H]1C(=O)[C@]2(C)[C@@H](OC)C[C@H]3OC[C@@]3(OC(C)=O)[C@H]2[C@H](OC(=O)c2ccccc2)[C@]2(O)C[C@H](OC(=O)[C@H](O)[C@@H](NC(=O)OC(C)(C)C)c3ccccc3)C(C)=C1C2(C)C", "note": "[Cabazitaxel]", "cell viability": "0.565 (active)"}
{"smiles": "CCCCc1nc2cc(/C=C/C(=O)NO)ccc2n1CCN(CC)CC", "note": "[Pracinostat]", "cell viability": "0.453 (active)"}
{"smiles": "CNNCc1ccc(C(=O)NC(C)C)cc1.Cl", "note": "[Procarbazine hydrochloride]", "cell viability": "1.25 (inactive)"}
{"smiles": "Nc1nc(=O)c2c([nH]1)NC[C@H](CNc1ccc(C(=O)N[C@@H](CCC(=O)[O-])C(=O)[O-])cc1)N2C=O.[Ca+2]", "note": "[Calcium Levofolinate]", "cell viability": "1.27 (inactive)"}
{"smiles": "COC(=O)c1cc(OC)c2c(c1-c1c(CO)cc(OC)c3c1OCO3)OCO2", "note": "[Bicyclol]", "cell viability": "1.1 (inactive)"}
{"smiles": "O=C(Nc1c(Cl)cncc1Cl)c1ccc(OC(F)F)c(OCC2CC2)c1", "note": "[Roflumilast]", "cell viability": "1.31 (inactive)"}
{"smiles": "CCc1ccc(CCOc2ccc(CC3SC(=O)NC3=O)cc2)nc1.Cl", "note": "(stereo unspecified) [Pioglitazone hydrochloride]", "cell viability": "1.18 (inactive)"}
{"smiles": "C.CCN(CC)CCCC(C)Nc1ccnc2cc(Cl)ccc12.O=P(O)(O)O.O=P(O)(O)O", "note": "(stereo unspecified) [Chloroquine diphosphate]", "cell viability": "1.1 (inactive)"}
{"smiles": "CN(C)c1nc(N(C)C)nc(N(C)C)n1", "note": "[Altretamine]", "cell viability": "0.92 (inactive)"}
{"smiles": "CN(Cc1cnc2nc(N)nc(N)c2n1)c1ccc(C(=O)N[C@@H](CCC(=O)O)C(=O)O)cc1", "note": "[Methotrexate]", "cell viability": "1.14 (inactive)"}
{"smiles": "Nc1ccccc1NC(=O)c1ccc(CNc2nccc(-c3cccnc3)n2)cc1", "note": "[Mocetinostat]", "cell viability": "0.545 (active)"}
{"smiles": "COc1cc2nccc(Oc3ccc(NC(=O)Nc4cc(C)on4)c(Cl)c3)c2cc1OC", "note": "[Tivozanib]", "cell viability": "1.08 (inactive)"}
{"smiles": "Cc1nc(Nc2ncc(C(=O)Nc3c(C)cccc3Cl)s2)cc(N2CCN(CCO)CC2)n1", "note": "[Dasatinib]", "cell viability": "1.58 (inactive)"}
{"smiles": "COc1cc2nccc(Oc3ccc(NC(=O)C4(C(=O)Nc5ccc(F)cc5)CC4)cc3)c2cc1OC.O=C(O)C[C@H](O)C(=O)O", "cell viability": "0.365 (active)"}
{"smiles": "CC[C@@H](CO)NCCN[C@@H](CC)CO.Cl.Cl", "note": "[Ethambutol dihydrochloride]", "cell viability": "1.08 (inactive)"}
{"smiles": "COc1cc([C@@H]2c3cc4c(cc3[C@@H](O[C@@H]3O[C@@H]5CO[C@@H](c6cccs6)O[C@H]5[C@H](O)[C@H]3O)[C@H]3COC(=O)[C@H]23)OCO4)cc(OC)c1O", "note": "[Teniposide]", "cell viability": "0.638 (active)"}
{"smiles": "C/C=C1/NC(=O)[C@H]2CSSCC/C=C/[C@H](CC(=O)N[C@H](C(C)C)C(=O)N2)OC(=O)[C@H](C(C)C)NC1=O", "note": "[Romidepsin]", "cell viability": "0.0432 (active)"}
{"smiles": "Nc1nc(Cl)nc2c1ncn2[C@H]1C[C@H](O)[C@@H](CO)O1", "note": "[Cladribine]", "cell viability": "0.722 (active)"}
{"smiles": "O=C(NC(Cc1cc(=O)[nH]c2ccccc12)C(=O)O)c1ccc(Cl)cc1", "note": "(stereo unspecified) [Rebamipide]", "cell viability": "1.24 (inactive)"}
{"smiles": "COc1cc(N2CCC(N3CCN(C)CC3)CC2)ccc1Nc1ncc(Cl)c(Nc2ccccc2P(C)(C)=O)n1", "note": "[Brigatinib]", "cell viability": "0.867 (inactive)"}
{"smiles": "COc1ccc2cc1Oc1ccc(cc1)C[C@H]1c3cc(c(OC)cc3CCN1C)Oc1c(OC)c(OC)cc3c1[C@H](C2)N(C)CC3", "note": "[Tetrandrine]", "cell viability": "1.05 (inactive)"}
{"smiles": "O=C(O)C1CSCN1", "note": "(stereo unspecified) [Thioproline]", "cell viability": "1.08 (inactive)"}
{"smiles": "Nc1[nH]c(=O)ncc1F", "note": "[Fluorocytosine]", "cell viability": "1.08 (inactive)"}
{"smiles": "Nc1nc(F)nc2c1ncn2[C@@H]1O[C@H](CO)[C@@H](O)[C@@H]1O", "note": "[Fludarabine]", "cell viability": "0.977 (inactive)"}
{"smiles": "CCCc1cc(C)[nH]c(=O)c1CNC(=O)c1cc(-c2ccnc(N3CCN(C)CC3)c2)cc2c1cnn2C(C)C", "cell viability": "0.88 (inactive)"}
